Screening data as filed in PubChem BioAssay.
Rows were chosen to be rich in hits. Some 2.5% of all compounds tested hit in one or more screens of this group.
Cruzain inh noDet = qHTS Assay for Promiscuous and Specific Inhibitors of Cruzain (without detergent); purified cruzain, Z-FR-AMC fluorescence, no detergent; Cruzipain (Trypanosoma cruzi), P25779; 2.3% of 200,000 active; Potency, µM, hits mostly inhibitors; also: nearly all actives have a fitted effect of over 40% in size
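Detergent-free condition (0.00005% Triton X-100) in acetate buffer pH 5.5 with DTT. 1.5 nM enzyme and compound were pre-mixed 15 min, then 2 uM Z-FR-AMC substrate added; reaction progress from fluorescence change between first and third reads (60 s).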
Cruzain inh Det = qHTS Assay for Promiscuous and Specific Inhibitors of Cruzain (with detergent). Cruzipain (Trypanosoma cruzi), P25779. purified cruzain, Z-FR-AMC fluorescence, 0.01% Triton. Potency, µM, usual class: inhibitors. 0.43% of 200,000 active; also: nearly all actives have a fitted effect of over 40% in size
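Enzyme 1.5 nM, Z-FR-AMC 2 uM, NaOAc 100 mM pH 5.5, DTT 5 mM, Triton X-100 0.01%; 15 min RT compound preincubation; kinetic ex360/em450, 60 s delta.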
Papain inh = qHTS Assay for Inhibitors of Papain: Counterscreen for Cruzain Assay | shares compounds with Cruzain inh Det | purified papain, Z-FR-AMC fluorescence cleavage | Potency, µM, most hits filed as inhibitors | 41% of 410 active | AID 2161, 2009; also: nearly all actives have a fitted effect of over 35% in size
Target sequence (P00784 whole entry, looked up): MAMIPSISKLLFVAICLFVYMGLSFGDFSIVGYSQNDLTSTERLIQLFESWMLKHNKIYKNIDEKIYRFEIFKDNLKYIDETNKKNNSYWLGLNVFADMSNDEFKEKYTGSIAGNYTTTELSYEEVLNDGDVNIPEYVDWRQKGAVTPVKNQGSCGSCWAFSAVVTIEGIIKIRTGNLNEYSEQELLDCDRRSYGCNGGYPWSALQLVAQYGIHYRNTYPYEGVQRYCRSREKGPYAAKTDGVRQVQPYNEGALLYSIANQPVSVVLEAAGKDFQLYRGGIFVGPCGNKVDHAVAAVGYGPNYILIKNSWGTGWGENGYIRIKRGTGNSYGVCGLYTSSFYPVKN
Each line names hits and unclear results; the compound was inactive in the other large screens (follow-up assays come after a bar, where shown). Calls follow the shape of the dose curve; as a rule, active = well fitted curve in the direction sought with a large enough effect; inconclusive = small, poorly fitted or top-dose-only effect, or another doubt; inactive = no such curve, though single readings can be large; an effect the other way counts as inactive or inconclusive.

COC(=O)c1c(NC(=O)CN(c2ccccc2)S(C)(=O)=O)sc2c1CCCC2	Cruzain inh noDet inconclusive
CCOC(=O)c1sc(NC(=O)c2ccccc2OC)nc1C	none
COC(=O)Sc1nc(N2CCOCC2)c2c(c1C#N)CC(C)(C)OC2	Cruzain inh noDet 15.8µM, Cruzain inh Det 10µM | Papain inh 15.8µM
Cc1ccc(Cc2cnc(N3C(=N)SC(c4ccccc4)C3=O)s2)cc1 (stereo unspecified)	Cruzain inh noDet inconclusive
CCOC(=O)c1ccc(NC(=O)C2CCCN(c3ccc(Sc4ccc(C)cc4)nn3)C2)cc1 (stereo unspecified)	none
O=C(O)c1ccccc1C(=O)N1CCN(c2cccc(Cl)c2)CC1	none
O=C(COC(=O)c1ccc(-c2ccc([N+](=O)[O-])cc2)o1)NC(=O)NC1CCCCC1	Cruzain inh noDet inconclusive
CCOc1ccccc1NC(=O)c1ccccc1-c1nc(-c2ccccc2)no1	none
COc1ccc(Cn2c(CCC(=O)Nc3ccc(C)cc3C)nc3cccnc32)cc1	none
O=C(NCCC1=CCCCC1)c1ccc2c(=O)n3nc(Nc4ccccc4)sc3nc2c1	none
O=C(Nc1ccc(F)cc1F)c1cc(-c2ccc(Cl)cc2)on1	none
Cc1cc2c(C)cc(=O)oc2c2c1NCCC2	Cruzain inh Det 25.1µM | Papain inh 15.8µM
COc1ccccc1NC(=O)C(=O)N/N=C(\C)CC(=O)Nc1ccc(OCc2ccccc2)cc1	none
Cc1ccc([N+](=O)[O-])cc1-c1ccc(/C=N\n2nnnc2N)o1	none
CCOC(=O)c1c(NC(=O)c2ccccc2Cl)sc2c1CCCC2	none
N#Cc1c(NC(=O)CSc2ncnc3c2cnn3-c2ccccc2Cl)sc2c1CCCC2	Cruzain inh noDet 3.2µM | Papain inh inactive
CC(C)(C)c1ccc(OCC(=O)NCC2(N3CCOCC3)CCCCC2)cc1	none
O=C(N[C@@H](Cc1ccccc1)C(=O)CCl)OCc1ccccc1	Cruzain inh noDet 0.32µM, Cruzain inh Det 0.16µM | Papain inh 5µM
CCOC(=O)N1CCC(Nc2c(NCCCOC)c(=O)c2=O)CC1	none
Cc1ccc(OCCn2c(CCNC(=O)C3CCCCC3)nc3ccccc32)cc1	Cruzain inh Det 1.3µM | Papain inh inactive
CC(CCc1ccccc1)NC(=O)C1CCCN(C(=O)c2cc3sccc3n2C)C1 (stereo unspecified)	Cruzain inh noDet inconclusive
COc1ccc(-c2ccc(-c3nnc(-c4cc(OC)ccc4OC)o3)cc2)cc1	Cruzain inh noDet 25µM, Cruzain inh Det inconclusive | Papain inh 11µM
CCc1cccc(NC(=O)C2CCN(C(=O)c3cnn(-c4ccccc4)c3-n3cccc3)CC2)c1	Cruzain inh noDet inconclusive
O=C(NCc1ccccc1Cl)c1ccc(Cn2c(=O)c3cccn3c3cccnc32)cc1	none
COCCn1c(C)cc(C2=NNC(=Nc3ccccc3F)SC2)c1C	none
CCc1ccc(-n2c(=O)c3c4c(sc3n(CC(=O)NC(C)CC)c2=O)CCCC4)cc1 (stereo unspecified)	none
Cn1c(=O)c2c(-c3ccccc3)n(-n3cnnc3)cc2n(C)c1=O	Cruzain inh noDet 6.3µM, Cruzain inh Det 8.9µM | Papain inh 13µM
CCCOc1ccc(/C=N/Nc2cccc([N+](=O)[O-])c2)c(O)c1	Cruzain inh noDet inconclusive
Cl/C=C/CCl	none
CCOC(=O)c1cccnc1SCC(=O)Nc1ccc(C)cc1C	none
COc1c(OC)c2occc2c2oc(=O)ccc12	none
COc1ccc2c(c1)OC(=O)CC2c1ccccc1C (stereo unspecified)	none
Cc1ccc2oc(C(=O)N(Cc3ccccc3F)C3CCS(=O)(=O)C3)c(C)c2c1 (stereo unspecified)	none
CC(=O)Nc1ccc(S(=O)(=O)Nc2ccc(-c3cn4c(C)csc4n3)cc2)cc1	Cruzain inh noDet inconclusive
COc1ccc2[nH]c3c(NCCN4CCCCC4)ncnc3c2c1	Cruzain inh noDet 13µM, Cruzain inh Det 16µM | Papain inh inactive
CCCCNC(=O)c1onc(CSc2ccc(F)c(F)c2)c1C(=O)O	none
COc1nc(C#N)nc(N(C)C)n1	Cruzain inh noDet 13µM, Cruzain inh Det 10µM | Papain inh 16µM
CC1(C)c2ssc(=S)c2-c2ccccc2N1C(=O)c1ccco1	Cruzain inh noDet inconclusive
Cc1ccccc1OCCCCn1c(CCNC(=O)C2CCCCC2)nc2ccccc21	none (no result: Cruzain inh noDet, Cruzain inh Det) | Papain inh 11µM
CNC(=O)NC(=O)C(C)OC(=O)c1cc2c(s1)CCCCC2 (stereo unspecified)	none
COc1ccc(CCNC(=O)CSc2nnc(-c3ccc(F)cc3)c3ccccc23)cc1OC	Cruzain inh noDet inconclusive
Cc1cc(OCCn2c(CCNC(=O)C3CCCCC3)nc3ccccc32)ccc1Cl	Cruzain inh Det 2.51µM | Papain inh inactive
